Results reported in PubChem BioAssay AID1011 (National Center for Advancing Translational Sciences (NCATS), 2008).
Active and inactive are the calls of the source. Calls come from the whole dose curve.

assay: Confirmation Concentration-Response Assay for Inhibitors of the Schistosoma mansoni Redox Cascade; conditions: S. mansoni TGR/Prx2 coupled, NADPH fluorescence kinetics
Text: NIH Molecular Libraries Screening Centers Network [MLSCN] NIH Chemical Genomics Center [NCGC] MLSCN Grant: MH076449-01 Assay Provider: Prof David Williams, Illinois State University This is a confirmation assay for PubChem BioAssay AID 448. Schistosoma mansoni, a causative agent of schistosomiasis, resides in the bloodstream of their host up to 30 years without being eliminated by the host immune attack. One proposed survival mechanism is the production of an antioxidant "firewall" that neutralizes the oxidative assault of the host's immune attack. Schistosoma mansoni peroxiredoxins (Prx) are important parasite antioxidant proteins that play a crucial role in redox balance mechanisms. […] First, the proteins are essential for the parasite survival. […] Third, the protein(s) is amenable for study at the molecular level and can be produced in bacteria in large quantities, in soluble and active form. Inhibition of Prx activity was screened in a coupled-enzyme format with reducing equivalents being transferred from NADPH to […] via thioredoxin/glutathione reductase (TGR)-catalyzed reaction, then from thioredoxin to hydrogen peroxide via Prx-catalyzed electron transfer. A decrease in the fluorescence intensity of NADPH was used to measure the enzyme activity. Purified S. mansoni TGR and Prx were provided by Professor David L. Williams, Illinois State University.
Buffer: 100 mM phosphate buffer, pH 7.4, 10 mM EDTA, 0.01% Tween-20. […] 100 uM NADPH/25 nM TGR/700 uM GSH/50 nM Prx2 mixture in columns 1, 2, 5-48. Titration of control potassium antimonyl tartrate (PAT, from 1 mM, then 1:5) pin-transferred to lower half of column 2. Column 1 and upper half of column 2 are neutral (100% activity). Assay Steps: Three uL of reagents were dispensed to 1536-well Greiner black plates. Compounds and controls (20 nL) were transferred via Kalypsys PinTool. The plates were incubated for 15 min at room temperature, and then a 1 uL aliquot of 400 uM NADPH/700 uM GSH was added, immediately followed by a 1uL aliquot of 2.5 mM H2O2 (to start the reaction). The plate was transferred to ViewLux (Perkin-Elmer) High-throughput CCD imager where kinetic measurements (every 30 sec, for a total of 8 min) of NADPH fluorescence were taken using 365 nm excitation/450 nm emission filter set. During dispense, enzyme-containing reagent bottles were kept submerged into 4 deg C water bath to minimize degradation.

Row | Compound | Potency | outcome
1 | CC1=CC(=O)NP(=O)(Oc2ccccc2)N1 (stereo not drawn) | 2030 nM (active) | –
2 | CC1=CC(=O)NP(=O)(Oc2ccc(Cl)cc2)N1 (stereo not drawn) | 420 nM (active) | –
3 | Cc1cc(C)c2cc(CN(CC3COCCO3)S(=O)(=O)c3ccc(Cl)cc3)c(=O)[nH]c2c1 (stereo not drawn) | – | inactive
4 | COc1ccc(C(=O)c2no[n+]([O-])c2C(=O)c2ccc(OC)cc2)cc1 | 4670 nM (active) | –
5 | CC1=CC(=O)NP(=O)(Oc2ccc3ccccc3c2)N1 (stereo not drawn) | 120 nM (active) | –
6 | CCCCOc1cc(Br)c2noc3c2c1C(=O)c1ccccc1-3 | 800 nM (active) | –
7 | O=P(Nc1ccccc1F)(c1ccccc1)c1nc2ccccc2s1 (stereo not drawn) | 23900 nM (active) | –
8 | COc1ccc(S(=O)(=O)N(CCCN2CCCC2=O)Cc2cc3c(C)ccc(C)c3[nH]c2=O)cc1 | 50100 nM (active) | –
9 | O=C(c1cccs1)c1no[n+]([O-])c1C(=O)c1cccs1 | 1480 nM (active) | –
10 | O=C1c2cccc3cccc(c23)N1Cc1ccccc1 | – | inactive
11 | CCOc1ccc(OP2(=O)NC(=O)C=C(C)N2)cc1 (stereo not drawn) | 180 nM (active) | –
12 | CCN1C(=O)c2cccc3cccc1c23 | – | inactive
13 | Cc1conc1C(=O)c1no[n+]([O-])c1C(=O)c1nocc1C | – | inactive
14 | COc1ccc2cc(CN(C[C@H]3COCCO3)S(=O)(=O)c3ccc(Cl)cc3)c(=O)[nH]c2c1 | – | inactive
15 | COc1ccc2cc(CN(C[C@H]3COCCO3)S(=O)(=O)c3ccccc3)c(=O)[nH]c2c1 | – | inactive
16 | COc1ccc(S(=O)(=O)N(Cc2cc3ccc(OC)cc3[nH]c2=O)C[C@H]2COCCO2)cc1 | 66300 nM (active) | –
17 | CCOC(=O)C(C(=O)OCC)c1cc(Br)c2noc3c2c1C(=O)c1ccccc1-3 | – | inactive
18 | Cc1cc2cc(CN(CCCN3CCCC3=O)S(=O)(=O)c3ccc(F)cc3)c(=O)[nH]c2cc1C | – | inactive
19 | CCOCN1C(=O)c2cccc3cccc1c23 | – | inactive
20 | Cc1ccc(S(=O)(=O)N(CCCN2CCCC2=O)Cc2cc3c(C)ccc(C)c3[nH]c2=O)cc1 | – | inactive
21 | O=C(c1ccco1)c1no[n+]([O-])c1C(=O)c1ccco1 | 1520 nM (active) | –
22 | CN1C(=O)c2cccc3cccc1c23 | – | inactive
23 | COC(=O)C(C(=O)OC)c1cc(Br)c2noc3c2c1C(=O)c1ccccc1-3 | 120 nM (active) | –
